# In all, about 39,000 compounds went through this assay and about 1,500 (3.8%) were called active. This is one part of a sample in which actives are shown more often than they occur.
# Tested on: HSkMC (human skeletal muscle cells)
# Experiment: cytotoxicity call (relative viability < 0.9)
# Settings: 10 µM
row,SMILES,cytotoxicity call
1,C[C@@H]1CN([C@H](C)CO)C(=O)c2cccc(NC(=O)Nc3cccc4ccccc34)c2O[C@H]1CN(C)C(=O)Nc1ccc(C(F)(F)F)cc1,inactive
2,Nc1ccccc1C(=O)C[C@H](N)C(=O)O,inactive
3,C[C@@H]1CN([C@H](C)CO)C(=O)CCCn2cc(nn2)CO[C@H]1CN(C)C(=O)Nc1ccccc1C(F)(F)F,inactive
4,COc1ccc(CN(C)C[C@H]2Oc3ccc(NC(=O)Nc4cccc5ccccc45)cc3CC(=O)N([C@@H](C)CO)C[C@@H]2C)cc1,inactive
5,C[C@H]1CN([C@@H](C)CO)C(=O)c2c(c3ccccc3n2C)-c2ccccc2CO[C@@H]1CN(C)S(=O)(=O)c1ccc(Cl)cc1,inactive
6,C[C@@H]1CN([C@H](C)CO)C(=O)c2cc(NC(=O)Nc3cccc4ccccc34)ccc2O[C@@H](C)CCCCO[C@@H]1CN(C)CC1CCCCC1,active
7,C[C@H](CO)N1C[C@H](C)[C@H](CN(C)Cc2ccccc2)Oc2ccc(NC(=O)Nc3ccc(C(F)(F)F)cc3)cc2C1=O,inactive
8,Cc1noc(C)c1S(=O)(=O)N(C)C[C@@H]1OCCCC[C@H](C)Oc2ccc(NS(C)(=O)=O)cc2C(=O)N([C@H](C)CO)C[C@@H]1C,inactive
9,C[C@H](CO)N1C[C@H](C)[C@H](CN(C)CC2CC2)Oc2ccc(NC(=O)CCN3CCOCC3)cc2CC1=O,inactive
10,CCOC(=O)[C@H]1C/C=C/C[C@H](C(=O)OCC)C(=O)O[C@H]2[C@@H](OC)O[C@H](CO)[C@@H](OC(=O)Nc3cccc(F)c3)[C@@H]2OC1=O,active
11,COC(=O)C1=C(C)NC(C)=C(C(=O)OCCCN2CCC(c3ccccc3)(c3ccccc3)CC2)[C@@H]1c1cccc([N+](=O)[O-])c1,active
12,COc1ccc(NC(=O)N(C)C[C@@H]2Oc3c(NC(=O)C4CCOCC4)cccc3C(=O)N([C@@H](C)CO)C[C@@H]2C)cc1,inactive
13,COc1ccc([Si](C)(C)[C@@H]2[C@@H](CC(=O)N(CCO)Cc3ccccc3)O[C@]3(C(=O)N(C)c4c(Br)cc(C)cc43)[C@H]2C)cc1,inactive
14,CC=Cc1ccc2n(c1=O)C[C@@H]1[C@@H](CO)[C@H](C(=O)NCC3CC3)[C@H]2N1S(=O)(=O)c1cn(C)cn1,inactive
15,C[C@@H]1CN([C@H](C)CO)C(=O)Cc2cc(NC(=O)Nc3ccc(C(F)(F)F)cc3)ccc2O[C@H]1CN(C)Cc1ccc(Cl)c(Cl)c1,active
16,Cc1ccc(Nc2nnc(-c3ccccc3)c3ccccc23)cc1,inactive
17,c1ccc(-c2nn(-c3ccccc3)c3c2cnc2ccccc23)cc1,inactive
18,C[C@@H]1CN([C@H](C)CO)C(=O)c2cc(NS(=O)(=O)c3ccc(Cl)cc3)ccc2O[C@@H](C)CCCCO[C@@H]1CN(C)C(=O)NC1CCCCC1,inactive
19,C[C@H]1CCCCO[C@@H](CN(C)S(=O)(=O)c2ccc(F)cc2)[C@@H](C)CN([C@@H](C)CO)C(=O)c2cc(NS(=O)(=O)c3cn(C)cn3)ccc2O1,inactive
20,N[C@H](C(=O)O)[C@@H](OCc1ccccc1)C(=O)O,inactive

row,SMILES,cytotoxicity call
1,O=C(C[C@@H]1CC[C@H]2[C@@H](COC[C@@H](O)CN2S(=O)(=O)c2ccc(Oc3ccccc3)cc2)O1)NC1CCC1,inactive
2,NC(=O)c1ccc2nc(-c3ccc(C4(N)CCC4)cc3)c(-c3ccccc3)n2n1,inactive
3,C[C@@H]1CN([C@H](C)CO)C(=O)Cc2cc(NC(=O)Nc3ccc(C(F)(F)F)cc3)ccc2O[C@H]1CN(C)Cc1ccc2c(c1)OCO2,inactive
4,CC1CC2C3CC(F)C4=CC(=O)C=CC4(C)C3(F)C(O)CC2(C)C1(O)C(=O)COC(=O)C(C)(C)C (centres undefined),inactive
5,CO[C@H]1CN(C)C(=O)c2cc(NC(=O)NC3CCCCC3)ccc2OC[C@@H](C)N(CCc2ccccc2)C[C@@H]1C,active
6,COc1cccc(C(=O)Nc2ccc3c(c2)C(=O)N(C)[C@@H]2CC[C@H](CC(=O)NCCCN4CCOCC4)O[C@H]2CO3)c1,inactive
7,Cc1noc(C)c1NC(=O)N(C)C[C@@H]1Oc2ccc(NC(=O)Nc3cccc4ccccc34)cc2C(=O)N([C@@H](C)CO)C[C@@H]1C,inactive
8,C[C@@H]1CN([C@@H](C)CO)C(=O)c2cc(NC(=O)Nc3ccc(C(F)(F)F)cc3)ccc2O[C@H]1CN(C)S(=O)(=O)c1ccc(Cl)cc1,inactive
9,C[C@@H]1CCCCO[C@@H](CN(C)C(=O)Nc2cccc3ccccc23)[C@H](C)CN([C@H](C)CO)C(=O)c2cc(NS(=O)(=O)c3cccs3)ccc2O1,inactive
10,C[C@H]1CN([C@@H](C)CO)C(=O)c2cc(NC(=O)Nc3cccc4ccccc34)ccc2O[C@@H]1CN(C)Cc1ccc(Oc2ccccc2)cc1,inactive
11,Cc1noc(C)c1S(=O)(=O)Nc1ccc2c(c1)C(=O)N([C@@H](C)CO)C[C@@H](C)[C@@H](CN(C)Cc1ccc(C(F)(F)F)cc1)OCCCC[C@@H](C)O2,inactive
12,COc1ccc(S(=O)(=O)Nc2ccc3c(c2)C(=O)N([C@H](C)CO)C[C@H](C)[C@H](CN(C)C(=O)Nc2ccc(F)cc2)OCCCC[C@H](C)O3)cc1,inactive
13,C[C@@H]1CN([C@H](C)CO)C(=O)Cc2cc(NC(=O)Nc3ccc(C(F)(F)F)cc3)ccc2O[C@H]1CN(C)S(=O)(=O)c1ccc(Cl)cc1,active
14,C[C@@H]1CCCCO[C@H](CN(C)Cc2ccc3c(c2)OCO3)[C@H](C)CN([C@@H](C)CO)C(=O)c2cc(NC(=O)Nc3ccc(C(F)(F)F)cc3)ccc2O1,active
15,C[C@@H]1CN([C@H](C)CO)C(=O)c2ccccc2-c2ccccc2CO[C@@H]1CN(C)Cc1ccc(Oc2ccccc2)cc1,inactive
16,CC1CC=CC=CC=CC=CC(OC2OC(C)C(O)C(N)C2O)CC2OC(O)(CC(O)CC3OC3C=CC(=O)O1)CC(O)C2C(=O)O (centres undefined),inactive
17,C[C@H]1CCCCO[C@@H](CN(C)C(=O)Nc2cccc3ccccc23)[C@@H](C)CN([C@@H](C)CO)C(=O)c2cc(NS(=O)(=O)c3cn(C)cn3)ccc2O1,active
18,CC(C)NC(=O)Nc1ccc2c(c1)C(=O)N([C@@H](C)CO)C[C@H](C)[C@H](CN(C)Cc1ccc(C(=O)O)cc1)O2,inactive
19,N#CC(c1ccccc1)(c1ccccc1)c1ccccc1Cl,inactive
20,COc1ccc(CN(C)C[C@@H]2Oc3ccc(NC(=O)Nc4ccc(C(F)(F)F)cc4)cc3CC(=O)N([C@@H](C)CO)C[C@@H]2C)cc1,inactive

row,SMILES,cytotoxicity call
1,C[C@H](CO)N1C[C@H](C)[C@@H](CN(C)S(=O)(=O)c2ccc(Cl)cc2)OCCCC[C@H](C)Oc2ccc(NS(=O)(=O)c3ccccc3)cc2C1=O,inactive
2,O=C(C[C@@H]1CC=CCC[C@@H](Cc2ccc(F)cc2)C(=O)OC[C@H](Cc2c[nH]c3ccccc23)NC1=O)N[C@@H](CO)Cc1ccccc1,inactive
3,C[C@H]1CN([C@@H](C)CO)C(=O)c2cccc(NC(=O)NC3CCCCC3)c2O[C@@H]1CN(C)C(=O)Nc1ccc(C(F)(F)F)cc1,inactive
4,C[C@H]1CCCCO[C@H](CN(C)CC2CC2)[C@@H](C)CN([C@@H](C)CO)C(=O)c2cc(NC(=O)c3ccccc3)ccc2O1,inactive
5,NC(=O)NCC#Cc1ccc2c(c1)[C@]1(C(=O)N2)[C@H](C(=O)O)[C@H]2C(=O)O[C@H](c3ccccc3)[C@H](c3ccccc3)N2[C@@H]1c1ccc(OCCO)cc1,inactive
6,C[C@@H]1CN([C@H](C)CO)C(=O)Cc2cc(NC(=O)Cc3cn(C)c4ccccc34)ccc2O[C@H]1CN(C)Cc1ccc(Cl)c(Cl)c1,active
7,COc1ccc(NC(=O)Nc2ccc3c(c2)C(=O)N([C@H](C)CO)C[C@H](C)[C@@H](CN(C)C(=O)Nc2cccc4ccccc24)O3)cc1,inactive
8,CS(=O)(=O)Nc1ccc2c(c1)[C@@H]1C[C@@H](CC(=O)NCc3ccc(-c4ccccc4)cc3)O[C@H](CO)[C@@H]1O2,inactive
9,COc1ccc(NC(=O)Nc2ccc3c(c2)C(=O)N([C@@H](C)CO)C[C@H](C)[C@H](CN(C)Cc2ccc(C(F)(F)F)cc2)O3)cc1,inactive
10,CC1(C)CC(=O)c2c(C(F)(F)F)nn(-c3ccc(C(N)=O)c(N[C@H]4CC[C@H](OC(=O)CN)CC4)c3)c2C1,active
11,CC(C)(C)c1cc(CCC(=O)OCC(COC(=O)CCc2cc(C(C)(C)C)c(O)c(C(C)(C)C)c2)(COC(=O)CCc2cc(C(C)(C)C)c(O)c(C(C)(C)C)c2)COC(=O)CCc2cc(C(C)(C)C)c(O)c(C(C)(C)C)c2)cc(C(C)(C)C)c1O,inactive
12,C[C@@H]1CCCCO[C@@H](CN(C)Cc2ccc(Cl)c(Cl)c2)[C@@H](C)CN([C@@H](C)CO)C(=O)c2cc(NC(=O)NC3CCCCC3)ccc2O1,inactive
13,COc1ccc(S(=O)(=O)Nc2ccc3c(c2)C(=O)N([C@@H](C)CO)C[C@H](C)[C@H](CN(C)Cc2ccc(-c4ccccc4)cc2)O3)cc1,inactive
14,C[C@H]1CN([C@@H](C)CO)C(=O)c2cccc(NC(=O)Nc3ccc(C(F)(F)F)cc3)c2O[C@@H]1CN(C)C(=O)NC1CCCCC1,active
15,C[C@@H]1CN([C@H](C)CO)C(=O)Cc2cc(NC(=O)CCCCCC(=O)Nc3ccccc3N)ccc2O[C@H]1CN(C)Cc1ccc(-c2ccccc2)cc1,inactive
16,C[C@H](CO)N1C[C@H](C)[C@H](CN(C)Cc2ccc(C(F)(F)F)cc2)Oc2c(NC(=O)Nc3ccc(C(F)(F)F)cc3)cccc2C1=O,inactive
17,CO[C@H]1CN(C)C(=O)c2ccc(NC(=O)CC(F)(F)F)cc2OC[C@H](C)N(C(=O)C2CCOCC2)C[C@H]1C,inactive
18,Cc1cc(-c2ccccc2)nc(SCc2ccccc2)c1C#N,inactive
19,C[C@@H]1CN([C@H](C)CO)C(=O)c2cc(NS(=O)(=O)c3ccccc3)ccc2O[C@@H](C)CCCCO[C@H]1CN(C)Cc1ccc(Cl)c(Cl)c1,inactive
